ELG1 DNA repair = ELG1-dependent DNA repair inhibition. HEK293T ELG1-luciferase reporter, luminescence, 16 h; DNA damage induced by 5-fluorouridine. Potency, µM (highest dose often 46.1 µM), without a hit: at the top dose activity change, negative = inhibition, most hits filed as inhibitors. 330,000 compounds, 2.3% hits; note: potency is the fitted concentration of half-maximal effect; nearly all actives have a fitted effect of over 55% in size
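Cells (2,000 per well) received 5-fluorouridine plus test compound or DMSO and were incubated 16 hr at 37 °C, 5% CO2. Luciferase activity was read by luminescence 30 min after ONE-Glo addition; signal suppression marked inhibition of damage-induced ELG1 function.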
Coupling enz = inhibits coupling enzyme system, counter-screen for aldolase hits; coupling enzyme system counterscreen, AmpLite Red fluorescence; activity change, negative = inhibition, % at 58.2 µM, hits read low; 290,000 compounds, 0.67% hits; AID 2472; in the data active = activity change below about -30%
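Counterscreen of the coupled detection system alone, without aldolase: glyceraldehyde-3-phosphate coupling enzymes plus AmpLite Red readout. Compounds at 57.5 uM final, 10 min RT preincubation, 20 min RT reaction, fluorescence 525/598 nm.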
RORgamma inh = ROR gamma (mouse) transcription inhibition. AID 2551. P51450. Drosophila S2 Gal4-RORgamma UAS-luciferase reporter, 20 h. Potency, µM (doses to about 53.6 µM), inactives show at the top dose activity change, negative = inhibition, hits mostly inhibitors. 310,000 compounds, 5.4% hits; note: potency is the fitted concentration of half-maximal effect; nearly all actives have a fitted effect of over 60% in size
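Luminescence from a UAS-regulated Photinus luciferase reporter in stably transfected Drosophila Schneider cells is measured; decreased signal marks ROR gamma inhibition. Fusion expression is induced by 700 uM copper sulfate for 20 hr.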
VP16 counter = counter-screen for ROR gamma inhibitors: Gal4-VP16 reporter | Drosophila S2 Gal4-VP16 UAS-luciferase, luminescence, 20 h | Potency, µM (series often up to 53.6 µM), without a hit: top-dose activity, negative = inhibition, usual class: inhibitors | 310,000 compounds, 3.5% hits | AID 2546;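 note: Gal4-VP16 expression switched on by copper sulfate through the metallothionein promoter; potency is the fitted concentration of half-maximal effect; nearly all actives have a fitted effect of over 50% in size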
TSHR antagonist = blocks TSH signaling through the human TSH receptor; P16473; TSHR-expressing cells, TSH-stimulated cAMP HTRF, 2 h; hits give low values; activity change, negative = inhibition, % at 11.5 µM; 330,000 compounds, 0.2% hits; AID 504810;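 active = activity change below a set negative limit, meaning inhibition stronger than a set level, cut at about -70% in these data; inconclusive = activity change between two set negative limits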
Target sequence (P16473 whole entry, looked up): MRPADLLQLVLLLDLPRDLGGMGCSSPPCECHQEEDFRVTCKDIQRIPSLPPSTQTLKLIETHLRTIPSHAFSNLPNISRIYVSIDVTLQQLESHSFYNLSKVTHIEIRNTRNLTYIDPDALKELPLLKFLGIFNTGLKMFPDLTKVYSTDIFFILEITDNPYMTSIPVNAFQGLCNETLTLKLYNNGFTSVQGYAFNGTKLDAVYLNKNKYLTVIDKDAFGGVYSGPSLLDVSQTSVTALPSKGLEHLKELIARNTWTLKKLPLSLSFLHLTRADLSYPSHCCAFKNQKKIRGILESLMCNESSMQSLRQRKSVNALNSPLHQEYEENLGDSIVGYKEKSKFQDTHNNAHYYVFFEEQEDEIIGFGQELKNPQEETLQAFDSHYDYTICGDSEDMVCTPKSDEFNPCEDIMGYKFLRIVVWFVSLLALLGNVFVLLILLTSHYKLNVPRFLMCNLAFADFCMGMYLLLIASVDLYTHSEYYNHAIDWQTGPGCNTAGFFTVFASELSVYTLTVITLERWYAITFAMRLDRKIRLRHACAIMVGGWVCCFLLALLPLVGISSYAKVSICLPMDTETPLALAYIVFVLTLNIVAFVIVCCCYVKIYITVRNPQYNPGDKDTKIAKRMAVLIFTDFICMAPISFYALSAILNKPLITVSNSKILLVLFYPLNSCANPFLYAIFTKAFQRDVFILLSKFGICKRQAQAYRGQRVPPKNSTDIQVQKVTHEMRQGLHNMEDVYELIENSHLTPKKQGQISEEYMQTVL
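Read-out is FRET at 665 nm (cryptate excitation 337 nm) from a cryptate-tagged anti-cAMP antibody, competed by cell cAMP against cAMP-d2. Compounds are tested on freshly harvested TSHR cells challenged with 4nM TSH (EC80) for 2 hours at 37 deg C.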
Active calls of the source: *; ? = inconclusive; . = not tested or not shown; [ ] = remark or other dose. Rows were chosen to be rich in hits. Some 8% of all compounds tested hit in one or more screens of this group. Unless noted, calls come from the whole dose curve; as a rule, active = well fitted curve in the direction sought with a large enough effect; inconclusive = small, poorly fitted or top-dose-only effect, or another doubt; inactive = no such curve, though single readings can be large; an effect the other way counts as inactive or inconclusive. % is set by controls: 0 for no effect and ±100 for the full control effect.

SMILES	ELG1 DNA repair	Coupling enz	RORgamma inh	VP16 counter	TSHR antagonist
O=C(CC1C(=O)NCCN1Cc1ccc(-c2ccccc2)cc1)NCCOc1cccnc1 (stereo not given)	?	-6	3%	20µM*	-13
COc1cc2c(cc1OC)CN(c1ccc(F)cc1[N+](=O)[O-])CC2	?	0	-16%	5%	18
Cc1ccc(C(=O)/C=C/Nc2ccccc2C(N)=O)o1	.	-1	-29%	11%	.
COc1ccccc1N1CCN(C(=O)c2ccc3nc(-c4ccco4)c(-c4ccco4)nc3c2)CC1	7.3µM*	1	-20%	18%	-21
Cc1cc(N/N=C/c2ccc3c(c2)OCO3)nc2ccccc12	?	-5	13µM*	-11%	0
CCc1sc(C(=O)Nc2cc(S(=O)(=O)N3CCOCC3)ccc2OC)cc1C	?	.	.	.	-21
O=C(Nc1ccc(Cl)cc1)c1cc2nc(-c3ccco3)cc(C(F)(F)F)n2n1	-2%	3	22%	0%	-12
CC(=O)C(C(C)=O)c1c(Cl)c(O)c(O)c2c(C(=O)c3ccccc3)coc12	?	-12	16µM*	?	-7
Cc1cccc(-c2oc3ccccc3c2C#CCCO)c1	?	-4	-10%	-3%	8
Cc1ccc(C(C)C)cc1S(=O)(=O)NCc1cccnc1	?	-4	?	18µM*	-4
Cc1[nH]n(-c2ccccc2)c(=O)c1C(=O)c1ccccc1	?	-6	?	20%	-12
c1ccc(C(c2ccccc2)N2CCCC3(CCNCC3)C2)cc1	.	0	-21%	-2%	.
Cc1ccc(/C=N/NC(=O)c2nnn(-c3nonc3N)c2-c2ccccc2)o1	7%	-8	10µM*	?	-7
CCCCc1ccc(/C=C(\C#N)C(N)=S)s1	5%	-1	7.1µM*	?	-10
Cc1cccc(N2CCN(S(=O)(=O)c3c(C)nc4scc(C)n4c3=O)CC2)c1C	26µM*	0	35%	-13%	3
CCCN(C(=O)CCOc1ccc(C(C)(C)C)cc1)c1c(N)n(Cc2ccccc2)c(=O)[nH]c1=O	3%	.	.	.	6
O=C(O)c1cccc(CSc2n[nH]c(-c3ccc(Cl)cc3Cl)n2)c1	21%	9	-1%	3%[10 µM]	-6
CCn1c2ccccc2c2cc(NC(=O)CSc3nnc(-c4cccc(F)c4)o3)ccc21	-9%	1	-5%	9%	6
COc1ccc(CNC(=O)C(C)N(Cc2ccccc2OC)C(=O)c2snc(C(N)=O)c2N)cc1 (stereo not given)	?	1	10µM*	24%	-4
Oc1c(C(c2cccs2)N2CCN(c3ccccc3)CC2)ccc2cccnc12 (stereo not given)	.	2	5µM*	7.9µM*	.
CN(C)C(=O)c1ccc2c(c1[N+](=O)[O-])C(=O)c1ccccc1C2=O	?	-43*	2.2µM*	3.5µM*	9
Cc1[nH]n(-c2ccccc2)c(=O)c1/C=N/NC(=O)COc1ccccc1[N+](=O)[O-]	2%	6	0.45µM*	0.63µM*	-10
COc1ccc2c3c1O[C@H]1C[C@H](O)C=C[C@@]31CCN(C)C2	.	2	-6%	-6%	.
COc1ccccc1OCc1ccc(C(=O)N2N=C(C(F)F)CC2(O)C(F)F)o1 (stereo not given)	10%	0	-20%	-6%	1
COC(=O)c1ccc(C(=O)Nc2ccc(N)cc2N)cc1	11%	-34*	?	-24%	-3
SMILES	ELG1 DNA repair	Coupling enz	RORgamma inh	VP16 counter	TSHR antagonist
Cc1c(NS(=O)(=O)c2cccc(C(=O)Nc3cccc(F)c3)c2)c(=O)n(-c2ccccc2)n1C	-17%	.	.	.	0
Nc1cc(-c2ccncc2)c[nH]c1=O	?	-73*	25%	?	3
O=C(Nc1ccccc1)c1cc2ccccc2o1	?	-10	?	-26%	-12
CN(C)Cc1c(C(=O)N/N=C/C=C/c2ccccc2)nnn1-c1nonc1N	0%	4	?	?	32
CCCN1CCN(C(=O)c2cc(COc3ccc4ncccc4c3)on2)CC1	-27%	-3	13µM*	20µM*	12
O=C1CC(c2ccccc2)CC(O)=C1C=Nc1ccccc1O (stereo not given)	7%	1	11µM*	-23%	12
CCOC(=O)Cc1csc(NC(=O)CSc2nnc(-c3ccc(C)cc3)o2)n1	3%	1	11µM*	?	-16
COc1ccc(Cl)cc1NC(=O)CN(C)CC(=O)Nc1c(C)n(C)n(-c2ccccc2)c1=O	18µM*	.	.	.	-5
CC(=O)c1cccc(NC(=O)c2cc(-c3cccs3)on2)c1	?	1	-39%	-6%	7
Cc1ccc(C)c(/C=C/C(=O)c2ccccc(=O)c2O)c1	?	-1	3.2µM*	5µM*	-6
CC12CCC(C(=O)N3CCCCC3)([C@H](Br)C1=O)C2(C)C (stereo not given in full)	-12%	7	11%	0%	47
CCOC(=O)c1ccc(S(=O)(=O)Nc2nc3cc(S(=O)(=O)NC4=NCCCCC4)ccc3s2)cc1	2%	15	14µM*	?	-7
Cc1cc(NC(=O)CC(F)(F)F)n(-c2ccccc2)n1	6%	4	-7%	6%	9
COc1cccc(NC(=O)Cn2c3ccccc3c3nc4n(c(=O)c32)CCCS4)c1	?	.	16%	4%	2
COc1ccc(OCCCC(=O)Nc2cc(Cl)ccc2-n2cncn2)cc1	-16%	.	.	.	10
CCOC(=O)CCc1c(C)c2ccc(OCC(=O)N(CC)CC)c(C)c2oc1=O	18µM*	2	?	?	0
C=CCN(Cc1ccc(Cl)s1)C(=O)c1ccc(F)c(S(=O)(=O)N2CCOCC2)c1	?	.	.	.	-11
CCOC(=O)c1c(CN(C)C)n(C)c2c(O)c(N=NC(N)=O)c3ccc(Br)cc3c12	-14%	-31*	-5%	-5%	10
COC(=O)C1=C(C(=O)OC)SC2(S1)C(C(=O)OC)=C(C(=O)OC)SC1=C2c2cccc(C)c2NC1(C)C	1%	4	5.6µM*	?	2
CCOC(=O)c1cnc(-n2nc(C)cc2C)nc1NC1CCCCC1	-17%	-1	0.35µM*	1.1µM*	-43
COc1ccccc1-c1c(C)[nH]n2c(=O)c(Cc3ccccc3)c(C)nc12	?	-2	14µM*	11µM*	-2
COc1ccc(CC(=O)Nc2cccc(-c3nnc(-c4ccc(C)cc4)o3)c2)cc1OC	12µM*	-1	?	?	-48
COC(=O)C1Cc2c([nH]c3ccccc23)CN1C(C)=O (stereo not given)	1%	-1	-3%	6%	-3
CCc1ccc(N(CC)C(=O)c2cn(C)c(=O)c3ccccc23)cc1	?	4	-4%	8%	4
CSc1nnc(NC(=O)c2nc(S(=O)(=O)Cc3ccccc3F)ncc2Cl)s1	?	2	16µM*	10µM*	-46

Bioassay records from PubChem BioAssay.
